Test [1] has as its target Thyrotropin receptor (Homo sapiens) (UniProt P16473). Put plainly: qHTS assay to identify small molecule antagonists of the thyroid stimulating hormone receptor (TSHR) signaling pathway (AID 1259385; calls by dose curve; further: nearly all actives have a fitted effect of over 20% in size). The procedure, abridged:
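Antagonist mode: compound-treated TSHR-expressing HEK293 cells were stimulated with 1.5 ng/mL TSH (final) in presence of Ro20-1724 for 30 min at RT. HTRF cAMP detection after 1 h; each compound tested at 15 concentrations, triplicate.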

Test [2] in a line: qHTS assay to identify small molecule agonists of the estrogen receptor alpha (ER-alpha) signaling pathway in the presence of an antagonist - cell viability counter screen (AID 1259386).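 Further: cells exposed to compounds for 22 h at 37 °C before the viability read; nearly all actives have a fitted effect of over 30% in size.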 Further: potency means the concentration at half of the fitted maximal effect. The procedure, abridged:
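In this counter screen, compound effects on VM7Luc4E2 viability were tested in the presence of the antagonist ICI-182,780 at 10.0nM final. Compounds were dosed at 15 concentrations, exposure lasted 22hr, and the CellTiter-Fluor signal was read.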

In test [3] the target is Progesterone receptor (Homo sapiens) (UniProt P06401). Put plainly: qHTS assay to identify small molecule agonists of the progesterone receptor (PR) signaling pathway (AID 1346784; calls by dose curve; further: nearly all actives have a fitted effect of over 30% in size). The method, boiled down:
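HEK 293T PR-UAS-bla reporter cells, 2% charcoal-stripped FBS; 6 hr settle at 37C/5% CO2, compound (DMSO) 16 hr, LiveBLAzer B/G FRET substrate 2 hr RT, fluorescence intensity read.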

Test [4] has the same target. Put plainly: qHTS assay to identify small molecule antagonists of the progesterone receptor (PR) signaling pathway (AID 1346795; active means well fitted inhibition curve with a large enough effect in the signal ratio in the repeat runs, not every such curve was filed as active; the % refers to the signal ratio; further: potency means the concentration at half of the fitted maximal effect). The method, boiled down: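 Beta-lactamase reporter, HEK293T PR-UAS-bla line; 2% charcoal-stripped FBS; 6 hr pre-incubation, 37C/5% CO2. Compound + R5020 1 nM final, 16 hr. LiveBLAzer B/G FRET substrate, 2 hr RT; fluorescence intensity read.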

Test [5] is described as follows: qHTS assay to identify small molecule antagonists of the progesterone receptor (PR) signaling pathway - cell viability counter screen (AID 1346798). Further: series mostly up to about 92 µM; nearly all actives have a fitted effect of over 50% in size. The method, boiled down:
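Luminescence readout (CellTiter-Glo, 30 min, RT) of viability in PR-UAS-bla HEK293T cells exposed to compound and R5020 agonist for 16 hr at 37C, 5% CO2; run in the same wells as the beta-lactamase reporter read.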

Test [6] can be described thus: qHTS assay to identify small molecule agonists of the progesterone receptor (PR) signaling pathway - cell viability counter screen (AID 1346799; calls by dose curve; further: nearly all actives have a fitted effect of over 45% in size). The method, boiled down:
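HEK293T PR-UAS-bla, 3,000 cells/well, 2% charcoal-stripped FBS; 6 h settle, compound 16 h at 37C/5% CO2; LiveBLAzer 2 h RT, then CellTiter-Glo 30 min RT, luminescence read.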

Test [7] in a line: qHTS assay to identify small molecule antagonists of the TGF-beta/Smad signaling pathway - cell viability counter screen (AID 1346824). Further: nearly all actives have a fitted effect of over 50% in size. The method, boiled down:
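Cytotoxicity counter-screen run in the same wells as the beta-lactamase Smad reporter read: CellTiter-Glo luminescence after 30 min at room temperature. HEK 293T SBE-bla cells had 5 hr compound exposure at 37 C with TGF-beta1 (0.25 ng/mL stock).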

Test [8] can be described thus: qHTS assay to identify small molecule agonists of the TGF-beta/Smad signaling pathway (AID 1346859; active means well fitted activation curve with a large enough effect in the signal ratio in the repeat runs, not every such curve was filed as active; the % refers to the signal ratio; further: series mostly up to about 77 µM). The method, boiled down: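 Read-out: fluorescence at 460 and 530 nm (405 nm excitation) after a 2 hr room-temperature incubation with beta-lactamase FRET substrate. SBE-bla HEK 293T cells had been treated with test compounds for 5 hr at 37 C.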
Test [9] has as its target Thyrotropin-releasing hormone receptor (Homo sapiens) (UniProt P34981). Put plainly: qHTS assay to identify small molecule antagonists of the thyrotropin-releasing hormone receptor (TRHR) signaling pathway (AID 1346877; active means well fitted inhibition curve with a large enough effect in the repeat runs, not every such curve was filed as active; further: series mostly up to about 51 µM). The method, boiled down: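 Kinetic fluorescence (3 min, 1 s resolution) following stimulation with TRH at 1 nM final; HEK293 cells bearing human TRHR; 5 min compound preincubation at RT; concentration-response over 15 points, triplicates.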

Test [10] shares this target. Put plainly: qHTS assay to identify small molecule agonists of the thyrotropin-releasing hormone receptor (TRHR) signaling pathway (AID 1346891; calls by dose curve;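 further: HEK293 cells expressing TRHR with calcium dye readout; series mostly up to about 58 µM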). The method, boiled down: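 HEK293/TRHR cells, 1500 per well, 18 h 37 °C; Ca dye 2 h 37 °C; pin-tool compound addition (agonist mode); kinetic fluorescence 3 min, 1 s reads; 15 concentrations, triplicate.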
The nature of test [11]: Caspase-3/7 induction in HepG2 cells by small molecules, qHTS assay (AID 1346978). Further: nearly all actives have a fitted effect of over 15% in size. The procedure, abridged: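 Caspase-3/7 induction was measured by Caspase-Glo 3/7 luminescence (30 min, room temperature) after a 17 hr compound exposure of wild-type HepG2 cells seeded at 2,000 per well and pre-incubated 5 hr.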
A short description of test [12]: Caspase-3/7 induction in CHO-K1 cells by small molecules, qHTS cell viability counter screen (AID 1346979). Further: nearly all actives have a fitted effect of over 35% in size. Further: potency means the concentration at half of the fitted maximal effect. The procedure, abridged: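 CHO-K1 wt, 1,500 cells/well; 5hr pre-incubation 37C/5% CO2; compound pin transfer (DMSO); 16hr exposure; CellTiter-Fluor added, 1hr, fluorescence read.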
The nature of test [13]: Caspase-3/7 induction in CHO-K1 cells by small molecules, qHTS assay (AID 1346980). Further: nearly all actives have a fitted effect of over 15% in size. The method, boiled down:
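Luminescent Caspase-Glo 3/7 read (30min, room temperature) quantified apoptosis induction. Cells were wild-type CHO-K1, treated with compound for 17hr at 37 C and 5% CO2.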

The nature of test [14]: Caspase-3/7 induction in HepG2 cells by small molecules, qHTS cell viability counter screen (AID 1346981). Further: nearly all actives have a fitted effect of over 30% in size. Further: potency means the concentration at half of the fitted maximal effect. The method, boiled down:
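In this quantitative HTS counter screen, compounds delivered in DMSO were left on unmodified HepG2 cells for 16 hr at 37 C. Viability was then determined fluorometrically with CellTiter-Fluor, in parallel with caspase-3/7 induction in the same wells.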

Test [15] has as its target Nuclear receptor subfamily 1 group I member 2 (Rattus norvegicus) (UniProt Q9R1A7). Put plainly: Rat pregnane X receptor (rPXR) activation by small molecules, qHTS assay (AID 1346983). Further: nearly all actives have a fitted effect of over 20% in size. The following applies: rPXR luciferase reporter cells, One-Glo luminescence, 24 h; max activation: stronger effect = higher value. The method, boiled down:
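Luminescent readout (One-Glo luciferase, 30 min room temperature) followed 24 hr compound treatment at 37 C of rPXR cells plated 2,000 per well and preincubated 5hr; qHTS format with compounds delivered in DMSO.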

Test [16] has as its target Nuclear receptor subfamily 1 group I member 2 (Homo sapiens) (UniProt O75469). Put plainly: Human pregnane X receptor (PXR) small molecule agonists, qHTS assay (AID 1346982). Further: nearly all actives have a fitted effect of over 35% in size. Further: potency means the concentration at half of the fitted maximal effect. The procedure, abridged: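 Reporter HepG2 cells expressing PXR-Luc are cultured in charcoal-stripped FBS (5%), treated with compounds for 24 hr at 37 C, and assayed by ONE-Glo luminescence after 30 min at room temperature.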

For test [17] the target is unchanged. Put plainly: CYP3A4 induction through human pregnane X receptor (PXR) by small molecules, qHTS assay (AID 1346984). Further: nearly all actives have a fitted effect of over 40% in size. The method, boiled down: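 Induction measured in HepG2-based DPX-2 cells co-expressing human PXR and a CYP3A4 promoter-driven luciferase. After a 24-hour compound exposure, cells received CYP3A4 luciferin substrate at 3uM final for 3 hours, and light output was then recorded.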

For test [18] the target is unchanged. Put plainly: Human pregnane X receptor (PXR) activation by small molecules, qHTS assay (AID 1346985). Further: nearly all actives have a fitted effect of over 40% in size. The procedure, abridged:
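DPX-2 cells (HepG2 co-transfected with a PXR response element and a CYP3A4-promoter luciferase construct) were seeded at 2,000 per well, rested 5 hr at 37C, then exposed to DMSO-dissolved compounds for 24 hr. Activation was read as luciferase luminescence.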

Test [19] can be described thus: qHTS assay to identify small molecule agonists of the TGF-beta/Smad signaling pathway - cell viability counter screen (AID 1346829). Further: top concentration of the series differs between compounds; nearly all actives have a fitted effect of over 45% in size. The method, boiled down: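 SBE-bla HEK 293T cells plated overnight, compound exposure 5 hr at 37 C. Viability read in the same wells by CellTiter-Glo luminescence after 30 min at room temperature, following the beta-lactamase read.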

A short description of test [20]: Human pregnane X receptor (PXR) small molecule agonists, qHTS cell viability counter screen (AID 1346977). Further: nearly all actives have a fitted effect of over 50% in size. The procedure, abridged:
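Fluorescence read-out (CellTiter-Fluor) of viability in PXR-Luc HepG2 cells, multiplexed with the luciferase agonist read. Compounds in DMSO added after 5hr plating; 24hr total exposure at 37C, 5% CO2.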

The values that follow come from PubChem BioAssay (Tox21).

“And” between values parts separate entries of the source, which are not always exact repeats. Identical values can stand only once. Results filed as inconclusive are left out. Where a structure was tested more than once in an assay, its records may differ in their call. The source made the active and inactive calls. Unless noted, the call rests on the fitted dose curve; in most records, active means well fitted curve in the direction sought with a large enough effect in the repeat runs; inconclusive means weak or mixed curves; inactive means no such curve, though single readings can be large; an effect the other way counts as inactive or inconclusive.
On the % scale 0 is the no-effect control and ±100 the full control effect.

Chain of Nuclear receptor subfamily 1 group I member 2 (Rattus norvegicus) (Q9R1A7 whole entry, looked up): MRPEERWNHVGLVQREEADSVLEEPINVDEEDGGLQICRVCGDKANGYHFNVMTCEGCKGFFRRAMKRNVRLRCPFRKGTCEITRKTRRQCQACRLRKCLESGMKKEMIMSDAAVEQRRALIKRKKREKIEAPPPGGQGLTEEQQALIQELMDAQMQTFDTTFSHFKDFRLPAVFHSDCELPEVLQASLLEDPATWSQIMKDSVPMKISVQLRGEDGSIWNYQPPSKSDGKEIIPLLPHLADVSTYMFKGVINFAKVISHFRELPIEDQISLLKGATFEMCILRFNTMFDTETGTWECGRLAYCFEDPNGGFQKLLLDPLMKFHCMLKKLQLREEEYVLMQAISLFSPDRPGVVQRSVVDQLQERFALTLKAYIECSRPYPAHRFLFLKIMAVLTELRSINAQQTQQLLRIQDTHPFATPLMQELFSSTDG
Chain of Thyrotropin receptor (Homo sapiens) (P16473 whole entry, looked up): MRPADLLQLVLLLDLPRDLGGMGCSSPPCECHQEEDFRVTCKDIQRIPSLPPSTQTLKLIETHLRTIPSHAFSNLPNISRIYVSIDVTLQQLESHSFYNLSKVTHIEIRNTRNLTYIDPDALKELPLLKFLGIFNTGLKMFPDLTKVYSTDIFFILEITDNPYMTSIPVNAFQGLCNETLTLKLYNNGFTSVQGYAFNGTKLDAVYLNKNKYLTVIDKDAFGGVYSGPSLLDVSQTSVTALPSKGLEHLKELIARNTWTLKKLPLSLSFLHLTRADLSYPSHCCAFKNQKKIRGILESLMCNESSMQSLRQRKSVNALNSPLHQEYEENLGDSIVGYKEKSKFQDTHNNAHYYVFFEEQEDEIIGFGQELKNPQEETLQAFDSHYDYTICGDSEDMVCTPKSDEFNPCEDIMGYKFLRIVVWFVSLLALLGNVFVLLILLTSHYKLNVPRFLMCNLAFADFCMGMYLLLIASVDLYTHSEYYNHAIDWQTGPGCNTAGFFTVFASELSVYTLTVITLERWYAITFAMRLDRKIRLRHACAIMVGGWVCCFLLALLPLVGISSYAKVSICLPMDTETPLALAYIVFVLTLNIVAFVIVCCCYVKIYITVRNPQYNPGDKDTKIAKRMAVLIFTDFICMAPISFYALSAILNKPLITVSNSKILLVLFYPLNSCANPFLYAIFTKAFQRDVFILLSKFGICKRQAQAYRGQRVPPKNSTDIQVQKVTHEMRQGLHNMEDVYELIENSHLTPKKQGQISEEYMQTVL
Chain of Progesterone receptor (Homo sapiens) (P06401 whole entry, looked up): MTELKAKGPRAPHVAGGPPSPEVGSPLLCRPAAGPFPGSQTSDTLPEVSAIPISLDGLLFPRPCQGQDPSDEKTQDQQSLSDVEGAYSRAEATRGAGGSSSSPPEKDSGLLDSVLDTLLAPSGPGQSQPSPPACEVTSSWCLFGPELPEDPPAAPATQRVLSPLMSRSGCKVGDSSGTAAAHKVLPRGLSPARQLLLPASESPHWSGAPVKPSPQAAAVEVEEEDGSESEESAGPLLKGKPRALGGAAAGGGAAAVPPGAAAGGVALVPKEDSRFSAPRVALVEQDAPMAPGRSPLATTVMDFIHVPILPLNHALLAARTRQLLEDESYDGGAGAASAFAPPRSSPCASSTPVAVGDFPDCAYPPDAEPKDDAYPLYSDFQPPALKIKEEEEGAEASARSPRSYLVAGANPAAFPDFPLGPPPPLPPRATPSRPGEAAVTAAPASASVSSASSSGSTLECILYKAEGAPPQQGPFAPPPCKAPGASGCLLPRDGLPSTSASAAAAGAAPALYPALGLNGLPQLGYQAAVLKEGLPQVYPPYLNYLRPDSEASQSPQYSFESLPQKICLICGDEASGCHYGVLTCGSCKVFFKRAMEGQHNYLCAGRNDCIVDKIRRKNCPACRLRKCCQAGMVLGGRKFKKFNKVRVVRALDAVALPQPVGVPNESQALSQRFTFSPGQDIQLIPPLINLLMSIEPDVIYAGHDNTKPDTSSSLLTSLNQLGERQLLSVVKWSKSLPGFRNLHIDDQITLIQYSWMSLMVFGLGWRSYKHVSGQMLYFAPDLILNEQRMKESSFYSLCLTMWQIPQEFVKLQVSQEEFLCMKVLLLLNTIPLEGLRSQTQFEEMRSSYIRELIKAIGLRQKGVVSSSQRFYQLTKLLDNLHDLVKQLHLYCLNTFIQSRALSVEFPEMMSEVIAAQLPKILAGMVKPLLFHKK
Chain of Nuclear receptor subfamily 1 group I member 2 (Homo sapiens) (O75469 whole entry, looked up): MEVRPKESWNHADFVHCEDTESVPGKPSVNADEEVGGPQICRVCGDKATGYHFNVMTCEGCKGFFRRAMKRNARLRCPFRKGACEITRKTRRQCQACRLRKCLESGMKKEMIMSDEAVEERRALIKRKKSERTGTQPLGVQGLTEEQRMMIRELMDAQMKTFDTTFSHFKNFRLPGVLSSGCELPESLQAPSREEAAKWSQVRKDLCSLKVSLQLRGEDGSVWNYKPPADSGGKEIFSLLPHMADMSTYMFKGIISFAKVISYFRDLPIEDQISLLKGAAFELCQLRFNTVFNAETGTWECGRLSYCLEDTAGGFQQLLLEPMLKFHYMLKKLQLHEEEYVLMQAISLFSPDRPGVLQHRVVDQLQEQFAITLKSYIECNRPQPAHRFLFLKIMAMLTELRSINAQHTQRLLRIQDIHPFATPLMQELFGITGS
Chain of Thyrotropin-releasing hormone receptor (Homo sapiens) (P34981 whole entry, looked up): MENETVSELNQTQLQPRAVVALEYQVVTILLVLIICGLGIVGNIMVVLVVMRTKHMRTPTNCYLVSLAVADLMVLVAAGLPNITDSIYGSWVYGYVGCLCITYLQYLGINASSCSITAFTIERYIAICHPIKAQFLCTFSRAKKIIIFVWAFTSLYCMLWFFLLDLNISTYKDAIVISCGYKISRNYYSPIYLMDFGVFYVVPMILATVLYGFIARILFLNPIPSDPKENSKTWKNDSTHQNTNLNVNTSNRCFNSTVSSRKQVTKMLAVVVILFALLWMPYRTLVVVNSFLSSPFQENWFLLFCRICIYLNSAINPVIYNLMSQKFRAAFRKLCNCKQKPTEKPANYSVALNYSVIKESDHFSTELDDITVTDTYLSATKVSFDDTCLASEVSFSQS

Take `CO[C@H]1C=CO[C@@]2(C)Oc3c(C)c(O)c4c(O)c(c(/C=N/N5CCN(C)CC5)c(O)c4c3C2=O)NC(=O)/C(C)=C\C=C[C@H](C)[C@H](O)[C@@H](C)[C@@H](O)[C@@H](C)[C@H](OC(C)=O)[C@@H]1C`: the compound was classed as inactive in test [1], in [8], in test [9] and in test [13]. For the same compound, the Potency in test [2] was 27.4 µM (active) and 31 µM (active) and 23.7 µM (active); in test [12], 30.8 µM (active) and 34.8 µM (active) and 26.6 µM (active); in test [14] it was 27.4 µM (active) and 34.8 µM (active) and 23.7 µM (active). For the same compound, the Potency result in test [3], in test [4], in test [5], in test [6], in [7] and in [10] was “inactive” in each case. In test [11], the Potency result is “inactive”. Further, in test [15], the max activation was -4.8% (inactive).
Regarding `CCCCCCCCOc1ccc(C(=O)c2ccccc2)c(O)c1`, the compound was called inactive in test [1], in [8], in [9] and in test [13]. Also, the Potency result in test [2], in test [3], in test [4], in test [5], in [6] and in test [7] was “inactive” throughout. For the same compound, the Potency entry in [10], in test [11], in test [12], in test [14], in [16] and in test [17] was “inactive” throughout. In addition, in [18], the Potency result is “inactive”. In addition, the max activation in [15] is -2.91% (inactive).
Take `Nc1ccc(N=Nc2ccccc2)c(N)n1`: the compound was classed as inactive in test [1], in test [8] and in test [9]. Further, the Potency in test [2] is 30.8 µM (active) and 24.3 µM (active) and 26.6 µM (active); in test [4] it was 43.3 µM (active); in test [12], 48.8 µM (active) and 48.6 µM (active) and 26.6 µM (active); in [14], 21.1 µM (active); in test [16] it was 27.4 µM (active) and 27.3 µM (active) and 6.68 µM (active). Also, the Potency entry in [3], in test [5], in test [6], in [7], in [10] and in test [11] was “inactive” throughout.
On to `CCOCCO`, for which the compound was called inactive in test [1], in [8], in test [9] and in [13]. The Potency entry in test [2], in test [3], in test [4], in test [5], in test [6] and in [7] was “inactive” each time. The Potency result in [10], in test [11], in test [12], in test [14] and in [16] was “inactive” in each case.
Regarding `CC(=O)Oc1ccccc1C(=O)O`, the result in test [1] and in test [8] was inactive. Also, the Potency result in [2], in test [3], in [4], in [5], in [6] and in test [7] was “inactive” throughout. Also, the Potency entry in test [19], in test [20], in [11], in test [12], in [14] and in test [16] was “inactive” in each case.
`C1CNCCN1`: the call in test [1], in test [8] and in test [9] was inactive. The Potency result in [2], in [3], in [4], in [5], in test [6] and in test [7] was “inactive” each time. In addition, the Potency entry in [10], in [11], in test [14] and in test [16] was “inactive” throughout. For the same compound, the Potency in test [12] is 44.6 µM (active) and inactive.
With `CCCCCCCCCCCCCC(=O)OC(C)C`, the result in [1] and in test [8] was inactive. For the same compound, the Potency entry in [2], in test [3], in [4], in test [5], in test [6] and in [7] was “inactive” in each case. Moreover, the Potency result in test [19], in test [20], in [11], in [12], in test [14] and in test [16] was “inactive” throughout. In addition, the Potency entry in test [17] and in [18] was “inactive” throughout. The max activation in test [15] is -1.74% (inactive).
With `CCN(CC)CCOC(=O)c1ccc(N)cc1`, the compound was called inactive in test [1], in test [8], in test [9] and in test [13]. In addition, the Potency entry in [2], in test [3], in test [4], in test [5], in test [6] and in test [7] was “inactive” in each case. The Potency result in [10], in test [20], in test [11], in [12], in test [14] and in test [16] was “inactive” each time. Further, the Potency result in [17] and in test [18] was “inactive” in each case. For the same compound, the max activation in test [15] is -0.318% (inactive).
